# Screens from PubChem.
# Sampled rows, rich in hits. Any-hit rate of the full collection: about 27%.
# CYP2C19 activ: increases human CYP2C19 enzyme activity. P33261. 96,000 tested, under 10 active. AID 1025. recombinant CYP2C19, luciferin-H EGE luminescence; hits give high values; 0 = fully inhibited enzyme, 1 = untreated enzyme. activation factor at 5 µM;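 active means activation factor of at least 2 at 5 µM in the primary screen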;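 further: 0 = wells with 2.5 mM tranylcypromine and 1 = vehicle-only wells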
# CYP2C19 inh: human CYP2C19 inhibition; inhibition, % at 5 µM; CYP2C19 Supersomes, luciferin-H EGE luminescence, 30 min; AID 778; 96,000 compounds, 21% hits; P33261;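 active means CYP2C19 inhibition above a set limit at 5 µM in the primary screen, cut at about 50% in these data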;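 further: plate controls were negative control wells for no effect and 2.5 mM tranylcypromine positive control for full effect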
# CYP2C9 inh: inhibitors of human CYP2C9. P11712. CYP2C9 Supersomes, luciferin-H conversion, luminescence. inhibition, % at 5 µM. 96,000 compounds, 20% hits;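 active means blocking of liver enzyme CYP2C9 beyond about 50% at 5 µM, limit read from the data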
# sEH act: activators of human soluble epoxide hydrolase; purified human sEH enzymatic activity, activator screen; activation, % at 2 µM; 91,000 compounds, 0.04% hits; in the data active means activation above about 37%
# Target sequence (P34913 whole entry, looked up): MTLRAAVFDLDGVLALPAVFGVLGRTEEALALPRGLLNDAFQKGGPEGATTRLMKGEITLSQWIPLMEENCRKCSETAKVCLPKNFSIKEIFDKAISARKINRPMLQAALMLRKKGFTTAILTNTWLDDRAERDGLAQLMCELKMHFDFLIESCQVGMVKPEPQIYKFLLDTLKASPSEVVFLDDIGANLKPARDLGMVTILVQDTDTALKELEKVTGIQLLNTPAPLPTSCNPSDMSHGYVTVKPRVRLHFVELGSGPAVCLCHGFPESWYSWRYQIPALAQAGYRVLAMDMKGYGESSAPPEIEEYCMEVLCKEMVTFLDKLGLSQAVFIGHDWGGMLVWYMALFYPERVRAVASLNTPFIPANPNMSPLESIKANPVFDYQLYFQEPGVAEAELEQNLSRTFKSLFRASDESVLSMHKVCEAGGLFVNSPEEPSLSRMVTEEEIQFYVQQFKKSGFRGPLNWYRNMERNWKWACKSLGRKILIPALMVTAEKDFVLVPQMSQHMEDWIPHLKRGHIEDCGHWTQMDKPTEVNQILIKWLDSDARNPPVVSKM
# sEH inhibitor: soluble epoxide hydrolase (human) inhibition; P34913; recombinant human sEH enzymatic activity assay; inhibition, % at 2 µM; 91,000 compounds, 0.34% hits; in the data active means inhibition above about 80%
# CYP2C9 act: increases human cytochrome P450 2C9 activity; recombinant CYP2C9, luciferin-H conversion, luminescence; hits give high values; factor 1 = untreated enzyme, 0 = blocked; activation factor at 5 µM; 96,000 compounds, 1.4% hits; AID 1024;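 active means activation factor of 2 or more for CYP2C9 at a 5 µM dose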;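 further: 0 = sulfaphenazole-blocked wells and 1 = vehicle-only wells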
# Numbers without * were called inactive; . = no result given.
SMILES,CYP2C19 activ,CYP2C19 inh,CYP2C9 inh,sEH act,sEH inhibitor,CYP2C9 act
CN(C)S(=O)(=O)c1ccc2oc(SCC(=O)NCC(F)(F)F)nc2c1,0.9,14.8,11.2,19.3,-19.9,0.9
Cc1csc(NC(=O)c2cccs2)n1,0.1,94.5*,53.6*,-1.9,6.9,0.5
N#Cc1cn(Cc2cccc(Cl)c2)c2ccccc12,0.1,92.6*,93.3*,4.0,-6.7,0.1
N#Cc1ccccc1NC(=O)COC(=O)CSc1nc2ccccc2o1,0.9,13.2,28.4,1.6,0.3,0.7
O=C(CS(=O)(=O)c1ccccc1)c1ccc2c(c1)OCCO2,0.3,70.3*,-83.9,5.2,-3.8,1.8
O=C(NCc1cccnc1)c1noc2c1CCCCC2,0.1,90.4*,0.4,.,.,1
Cc1c(CC(=O)O)c(=O)oc2cc(OCc3nn[nH]n3)ccc12,1.1,-11.5,-1.8,0.3,0.6,1
CC(C)(C)NS(=O)(=O)c1ccc(NS(=O)(=O)c2ccc(F)cc2)cc1,0.6,37.6,92.9*,5.3,-6.6,0.1
CCC(Sc1nc2cc3c(cc2c(=O)n1Cc1ccco1)OCO3)C(=O)NCCOC (stereo unspecified),0.6,39.0,26.0,-8.5,7.1,0.7
O=C(CN1C(=O)c2ccccc2S1(=O)=O)N1CCN(c2ccc(F)cc2)CC1,1,-3.3,-12.2,-11.7,12.8,1.1
CCOC(=O)c1[nH]c2ccc(OCC)cc2c1NC(=O)CN1CCN(c2ccccn2)CC1,0.9,11.7,5.3,-21.8,20.8,0.9
Cc1ccc(C(=O)/C=C/c2c[nH]c3ccccc23)cc1,0.3,67.9*,68.6*,3.6,-1.6,0.3
COc1ccc(CNC(=O)C2CCCN2S(=O)(=O)c2ccc(S(=O)(=O)N(C)C)cc2)cc1 (stereo unspecified),0.9,9.3,29.5,.,.,0.7
CCOC(=O)C1CCCN(c2c(NCCCN(CC)c3cccc(C)c3)c(=O)c2=O)C1 (stereo unspecified),0.5,48.1,29.8,-5.8,8.6,0.7
COc1cccc(-n2nnnc2SCC(=O)Nc2ccc(C(C)=O)cc2)c1,.,.,.,-21.9,23.7,.
CCN(CC)c1ccc(NC(=O)/C=C\c2ccccc2Cl)cc1,0.3,71.2*,-125.0,-21.5,21.6,2.3*
COC(=O)c1[nH]c2ccccc2c1NC(=O)CNC1CCCCC1,1.1,-10.7,-17.3,6.0,-7.4,1.2
NS(=O)(=O)c1ccc(NC(=S)NCc2ccc(Cl)cc2)cc1,0.6,38.5,-76.9,-0.8,6.4,1.8
CCN(CCNC(=O)Nc1ccc(Cl)cc1)c1ccccc1,0.4,58.6*,26.2,-85.9,85.6*,0.7
COc1ccccc1N1CCN(C(=O)c2c(C)cc(=O)oc2C)CC1,0.8,15.4,-5.0,.,.,1.1
O=C(CSc1nc(Nc2ccccc2)nc(N2CCOCC2)n1)Nc1ccc2c(c1)OCCO2,0.4,61.1*,60.4*,-3.7,5.8,0.4
Cc1ccc(S(=O)c2ccc(C)cc2)cc1,0.7,31.6,1.7,4.7,-4.1,1
O=C(c1ccc(C23CC4CC(CC(C4)C2)C3)o1)N1CCOCC1,1,4.6,-5.5,-8.7,8.8,1.1
CCOC(=O)N1CCN(S(=O)(=O)c2ccc(C)c(C)c2C)CC1,0,99.2*,-6.2,3.7,-4.5,1.1
N/C(=N\OS(=O)(=O)c1ccc2ccccc2c1)c1ccncc1,0.7,30.4,68.1*,-9.1,8.8,0.3
SMILES,CYP2C19 activ,CYP2C19 inh,CYP2C9 inh,sEH act,sEH inhibitor,CYP2C9 act
O=C(Cc1coc2ccc3ccccc3c12)N1CCN(c2ncccn2)CC1,0.4,60.7*,55.1*,-9.6,12.2,0.4
CCCCN(CCCNc1ncnc2nc[nH]c12)c1ccccc1,0.8,19.4,56.0*,.,.,0.4
Clc1ccc(OCc2nc(-c3ccncc3)no2)cc1,0,95.4*,94.6*,3.5,-3.4,0.1
COc1ccc(S(=O)(=O)N(C)CC(=O)NCc2cccnc2)cc1OC,0.9,11.8,-17.0,12.0,-9.8,1.2
CC(=O)NC(CCS(C)(=O)=O)C(=O)Nc1cccc(C(C)=O)c1 (stereo unspecified),1,-2.7,-3.8,7.5,-3.8,1
CSc1ccccc1NC(=O)CSCc1ccc(Br)cc1,0.8,17.4,13.0,3.8,-2.9,0.9
Cc1cccc(N2CCN(C(=O)c3ccc(Cl)c(S(=O)(=O)NCc4ccco4)c3)CC2)c1C,0.7,31.5,75.9*,-7.1,6.7,0.2
COC(=O)C(NC(=O)c1ccc(F)cc1)(Nc1nc(C)cs1)C(F)(F)F (stereo unspecified),0.6,36.9,-3.7,-0.6,0.5,1
CC1=C(C#N)C(Nc2cc(C)ccn2)(C(F)(F)F)C(=O)N1 (stereo unspecified),0.2,76.1*,26.3,-0.1,-1.1,0.7
O=C(CNc1cccc(Cl)c1)c1ccc(Cl)cc1,0.1,86.2*,14.8,11.3,-10.5,0.9
Cc1cc2n(n1)C(c1ccsc1)Nc1ccccc1-2 (stereo unspecified),0.4,61.1*,56.4*,2.7,-2.2,0.4
COC(=O)c1ccccc1NS(=O)(=O)c1ccc(F)cc1,.,.,.,-6.5,9.2,.
CCOC(=O)C(C(=O)OCC)C(Nc1ccc(Br)cc1)c1ccccc1 (stereo unspecified),0.9,14.9,-11.8,13.1,-12.9,1.1
COC(=O)c1cc(NCc2ccccc2F)ccc1N1CCOCC1,0.1,86.9*,54.9*,7.7,-6.4,0.5
COc1cccc2cc3c(=O)oc4ccccc4c3nc12,0.9,8.5,24.0,23.9,-24.0,0.8
COc1nc(OC)nc(N2CCC(C(=O)NCc3ccc(F)cc3)CC2)n1,1.1,-5.4,-45.5,-2.9,4.5,1.5
CCOC(=O)N1CCN(C(=O)CCCn2nc(C)c3sc4ccccc4c3c2=O)CC1,0.9,5.2,-136.9,.,.,2.4*
c1ccc2[nH]c(CN3CCCCCC3)nc2c1,0.4,63.9*,-4.8,-2.8,7.5,1
COc1ccc(C(=O)N=c2sc3c(C)ccc(OC)c3n2C)cc1,0.7,30.5,52.8*,.,.,0.5
Cc1cc(-c2cccs2)c2c(n1)sc1c(=O)[nH]c(=O)[nH]c12,1.2,-22.4,0.2,-3.3,5.7,1
CCOc1c(Br)cc(C2NS(=O)(=O)N=C3CCCCCN32)cc1OC (stereo unspecified),0.3,67.8*,65.6*,3.4,-3.8,0.3
COc1cccc(-c2nnc(SCC(=O)Nc3ccc(S(N)(=O)=O)cc3)n2C)c1,1,3.0,37.7,.,.,0.6
COC(=O)c1cc(OC)c(OC)cc1NC(=S)N1CCN(C)CC1,0.4,64.9*,2.9,14.0,-12.0,1
O=C(N/N=C/C=C/c1ccccc1)c1cccc(Br)c1,1.2,-17.7,-25.6,-19.3,19.1,1.3
CC(=O)Nc1ccc(NC(=O)N2CCCCC2)cc1,1,3.0,8.8,.,.,0.9
CC(=N/O)/C(=N\O)c1ccc(C)o1,0.9,9.5,-2.7,32.3,-36.2,1
COc1ccc(CCNC(=O)c2c[nH]c3ccccc3c2=O)cc1OC,0.5,50.0*,28.8,.,.,0.7
